# Source: PubChem BioAssay (EPA / NIEHS)
# Values joined by “and” are separate entries in the source; they are usually repeats but may differ in a detail not shown here. Equal entries are not always repeated. Records with an inconclusive call do not appear. Some compounds were tested as several samples or in several runs, with calls that do not always agree. Active and inactive are the calls of the source. Rule for the calls, unless noted: active = hit-call score of the fitted dose curve at least 0.9, where 1 is the maximum; inconclusive = response in the unintended direction; inactive = score below 0.9.
# Experiments:
# [1] = Tanguay_ZF_120hpf_PE_legacy: (Legacy) Oregon State University Tanguay Lab 120 Hour Post-fertilization zebrafish Assay for Pericardial Edema (AID 2283640)
# Procedure, shortened: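 Embryos from wild-type 5D adults were staged, then dosed in 0.64% DMSO. They were kept sealed in the dark at 28C until 120 hpf. Pericardial edema was then recorded as present or absent.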
# [2] = Tanguay_ZF_120hpf_BRAI_legacy: (Legacy) Oregon State University Tanguay Lab 120 Hour Post-fertilization zebrafish Assay for Brain Malformation (AID 2283641)
# Procedure, shortened: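 Wild-type 5D larvae, static waterborne exposure to 120 hpf, 28C, 0.64% v/v DMSO. Brightfield scoring of brain defects, binary; dead embryos excluded. Positive ctrl 5uM trimethyltin chloride.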
# [3] = Tanguay_ZF_120hpf_SOMI_legacy: (Legacy) Oregon State University Tanguay Lab 120 Hour Post-fertilization zebrafish Assay for Somite Malformation (AID 2283647)
# Procedure, shortened: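 Read-out: presence or absence of somite malformation in 120 hpf larvae, gain-of-signal relative to DMSO baseline. Embryos lacked chorion (pronase, 4 hpf) and were exposed statically from 6 hpf at 28C; dead larvae not scored.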
# [4] = Tanguay_ZF_120hpf_CFIN_legacy: (Legacy) Oregon State University Tanguay Lab 120 Hour Post-fertilization zebrafish Assay for Caudal Fin Malformation (AID 2283649)
# Procedure, shortened: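 Binary presence or absence of caudal fin malformation at 120 hpf, read by brightfield microscopy, with DMSO as baseline. Larvae came from 5D wild-type embryos exposed statically from 6 hpf at 28C after pronase dechorionation.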
# [5] = Tanguay_ZF_120hpf_PIG_legacy: (Legacy) Oregon State University Tanguay Lab 120 Hour Post-fertilization zebrafish Assay for Pigmentation Malformation (AID 2283650)
# Procedure, shortened: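 Tropical 5D wild-type zebrafish embryos, dechorionated with pronase at 4 hpf, were exposed singly from 6 hpf to 120 hpf statically at 28C in sealed, dark plates with 0.64% DMSO; pigmentation scored present/absent by brightfield microscopy, fitted against DMSO.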
# [6] = Tanguay_ZF_120hpf_CIRC_legacy: (Legacy) Oregon State University Tanguay Lab 120 Hour Post-fertilization zebrafish Assay for Circulatory Malformation (AID 2283651)
# Procedure, shortened: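 Dechorionated wild-type 5D zebrafish embryos, one per well, statically exposed from 6 to 120 hpf at 28C with 0.64% DMSO; circulatory malformation scored present/absent by brightfield microscopy at 120 hpf, dead embryos excluded.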
# [7] = Tanguay_ZF_120hpf_SWIM_legacy: (Legacy) Oregon State University Tanguay Lab 120 Hour Post-fertilization zebrafish Assay for Swim Bladder Malformation (AID 2283654);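 note: swim bladder malformation in each larva scored yes or no under brightfield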
# Procedure, shortened: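 Dechorionated Tropical 5D wild-type embryos, placed singly from 6 hpf, were statically exposed at 28C to 120 hpf with 0.64% DMSO final; swim bladder malformation was scored present/absent by brightfield microscopy, gain of signal relative to DMSO controls.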
# [8] = Tanguay_ZF_120hpf_TRUN_legacy: (Legacy) Oregon State University Tanguay Lab 120 Hour Post-fertilization zebrafish Assay for Truncated Body (AID 2283655)
# Procedure, shortened: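 Truncated body is recorded as a binary endpoint at 120 hpf by brightfield imaging of wild-type 5D larvae. Exposure runs statically from 6 hpf at 28C with 0.64% DMSO; embryos dying earlier are not scored.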
# [9] = Tanguay_ZF_120hpf_NC_legacy: (Legacy) Oregon State University Tanguay Lab 120 Hour Post-fertilization zebrafish Assay for Notochord and Tail Malformation (AID 2283656)
# Procedure, shortened: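 Dechorionated Tropical 5D wild-type zebrafish embryos, one per well from 6 hpf, statically exposed to 120 hpf at 28C in 0.64% DMSO final. Notochord distortion scored present/absent by brightfield; dead embryos excluded.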
# [10] = CCTE_Simmons_CellTiterGLO_HEK293T: Viability Assessment in CCTE's Assays for Thyroperoxidase (TPO) Inhibition, Simmons Lab (AID 2283665);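 for AC50: cells exposed to compound for 24 h before readout; actives reduce ATP signal below DMSO vehicle meaning cytotoxicity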
# Procedure, shortened: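 HEK293T cells in DMEM with 1% FBS, dosed 24 h at 37C with 8 concentrations, 5 nM–87.5 uM final, 0.5% DMSO. ATP measured by CellTiter Glo luminescence; loss of signal vs DMSO, three biological replicates.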
# [11] = Tanguay_ZF_120hpf_TR_legacy: (Legacy) Oregon State University Tanguay Lab 120 Hour Post-fertilization zebrafish Assay for Touch Response (AID 2283667)
# Procedure, shortened: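 Tropical 5D wild-type zebrafish embryos were exposed statically in sealed, foil-covered plates at 28C until 120 hpf, with 0.64% (vol/vol) final DMSO. Touch response was scored as present or absent; embryos that died were not scored.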
# [12] = CCTE_Padilla_ZF_144hpf_TERATOSCORE: (Legacy) CCTE's 144 Hour Post-fertilization zebrafish Assay Teratoscore, Padilla Lab (AID 2283679; active = hit-call score of the fitted dose curve at least 0.9, where 1 is the maximum; inactive = score below 0.9;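 note: zebrafish embryos with chorions exposed by immersion from 6-8 hpf to 5 dpf with daily renewal; teratogenicity score from eye scoring of death hatching and malformations at 144 hpf; higher score means more developmental defects relative to DMSO baseline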)
# Procedure, shortened: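 Larvae scored by eye at 144 hpf for death, hatching and malformations after a day in clean Hanks'. Before that, daily-renewed exposure at 80 uM (0.4% DMSO, 26C) from roughly 6-8 hpf through 5 dpf, 4 embryos per chemical.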
# [13] = CEETOX_H295R_MTT_cell_viability: Viability Assessment in the CeeTox HT-H295R MTT Assay (AID 2283718; active = hit-call score of the fitted dose curve at least 0.9, where 1 is the maximum; inactive = score below 0.9)
# Procedure, shortened: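 H295R cells prestimulated 48 h with 10 uM forskolin, then exposed 48 h to test chemical (0.1% DMSO final). Viability by MTT (0.5 mg/ml, 4 h, 37 C), absorbance 570/650 nm; percent change versus DMSO, bidirectional fit.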
# [14] = Tanguay_ZF_120hpf_ActivityScore_legacy: (Legacy) Oregon State University Tanguay Lab 120 Hour Post-fertilization zebrafish Assay Score for Activity (AID 2283742);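 for AC50: static exposure from 6 hpf until 120 hpf at 28 °C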
# Procedure, shortened: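 Tropical 5D wild-type zebrafish embryos, dechorionated with pronase at 4 hpf, were exposed singly from 6 hpf to 120 hpf statically at 28C in 0.64% DMSO. Malformations and mortality were scored as binary by brightfield, with the activity score combining 18 morphology components.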
# [15] = target: Luciferin 4-monooxygenase (Photinus pyralis) (UniProt P08659); experiment: CCTE_Simmons_QuantiLum_inhib_2: CCTE's Firefly Luciferase Inhibition Assay, Simmons Lab (AID 2283767);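 for AC50: potency for inhibitors that lower luciferase luminescence relative to DMSO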
# Procedure, shortened: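 Cell-free recombinant firefly luciferase (5 ng/well) in 200mM potassium phosphate with 1 mg/ml BSA, 30 min at 37C with 8 concentrations from 5 nM to 87.5 uM [final], 0.5% DMSO. Luminescence read after D-luciferin (150uM)/dATP (147uM) reagent injection, pH 7.8; triplicates.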
# [16] = Tanguay_ZF_120hpf_PFIN_legacy: (Legacy) Oregon State University Tanguay Lab 120 Hour Post-fertilization zebrafish Assay for Pectoral Fin Malformation (AID 2283648);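 note: each larva judged yes or no for fin defect by brightfield with dead larvae skipped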
# Procedure, shortened: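 Tropical 5D wild-type embryos, dechorionated with pronase at 4 hpf, were placed singly in wells at 6 hpf and statically exposed until 120 hpf at 28C, sealed and dark, with 0.64% (vol/vol) final DMSO; pectoral fin malformation scored present/absent.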
# [17] = tested on: zebrafish Androgen Receptor (AR), gene 100005148; experiment: ATG_zfAR_XSP1: Attagene TRANS-FACTORIAL Multi-Species (XSP1) HepG2 Assay for zebrafish Androgen Receptor (AR) (AID 2283771)
# Procedure, shortened: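 HepG2 cells were transiently transfected with a zebrafish AR-GAL4 reporter system and partially stimulated with 3 nM 6-alpha-fluorotestosterone. Reporter mRNA was measured after 24 h dosing by RT-PCR with capillary electrophoresis, and gain-of-signal was fitted relative to DMSO.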
# [18] = STM_H9_CystineISnorm_perc: Stemina devTOX quickPredict H9 human embryonic stem cell (hESC)-based Assay for Cystine (CYSS) Metabolite Biomarker, Normalized (AID 2283713; active = hit-call score of the fitted dose curve at least 0.9, where 1 is the maximum; inactive = score below 0.9)
# Procedure, shortened: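 Undifferentiated H9 hESCs exposed 72 h, compound and media replaced every 24 h; final 24-h media analysed by UPLC-HRMS. Cystine normalized to C13 spike-in standard and median 0.1% DMSO control.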
# Luciferin 4-monooxygenase (Photinus pyralis), sequence (P08659 whole entry, looked up): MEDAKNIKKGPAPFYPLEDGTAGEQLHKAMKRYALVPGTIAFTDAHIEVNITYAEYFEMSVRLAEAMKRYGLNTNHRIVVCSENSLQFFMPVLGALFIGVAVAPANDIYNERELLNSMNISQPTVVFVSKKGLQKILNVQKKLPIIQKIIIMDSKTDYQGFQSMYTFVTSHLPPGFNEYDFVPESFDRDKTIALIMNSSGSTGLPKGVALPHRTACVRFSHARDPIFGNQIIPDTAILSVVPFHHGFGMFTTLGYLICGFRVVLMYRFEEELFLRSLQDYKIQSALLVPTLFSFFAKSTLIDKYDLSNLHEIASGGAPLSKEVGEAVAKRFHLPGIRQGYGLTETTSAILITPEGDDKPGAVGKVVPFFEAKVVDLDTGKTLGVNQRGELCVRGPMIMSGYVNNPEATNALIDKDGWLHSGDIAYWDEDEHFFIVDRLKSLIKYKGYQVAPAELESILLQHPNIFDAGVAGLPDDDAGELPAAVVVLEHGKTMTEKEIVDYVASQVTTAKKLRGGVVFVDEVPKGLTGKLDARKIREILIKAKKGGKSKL
smiles,measurement,setting,value
C[C@]12CC[C@@H]3c4ccc(O)cc4CC[C@H]3[C@@H]1CC[C@@H]2O,outcome,[1],inactive
same,outcome,[2],inactive
same,outcome,[3],inactive
same,outcome,[4],inactive
same,outcome,[5],inactive
same,outcome,[6],inactive
same,outcome,[7],inactive
same,outcome,[8],inactive
same,outcome,[9],inactive
same,outcome,[10],inactive
same,outcome,[11],inactive
same,AC50,[12],12 µM (active)
same,outcome,[13],inactive
same,outcome,[14],inactive
same,outcome,[15],inactive
CCCCCCCCCCCCOCCOS(=O)(=O)O,AC50,[10],78.3 µM (active)
same,outcome,[15],inactive
CC(=O)Nc1cc(S(=O)(=O)O)cc2cc(S(=O)(=O)O)c(N=Nc3ccccc3)c(O)c12,AC50,[10],17.3 µM (active)
same,AC50,[15],21.2 µM (active)
C#C[C@]1(O)CC[C@H]2[C@@H]3CCc4cc(O)ccc4[C@H]3CC[C@@]21C,outcome,[1],inactive
same,outcome,[2],inactive
same,outcome,[3],inactive
same,outcome,[16],inactive
same,outcome,[4],inactive
same,outcome,[5],inactive
same,outcome,[6],inactive
same,outcome,[7],inactive
same,outcome,[8],inactive
same,outcome,[9],inactive
same,AC50,[10],37.5 µM (active)
same,outcome,[11],inactive
same,AC50,[12],5.77 µM (active)
same,outcome,[13],inactive
same,outcome,[14],inactive
same,outcome,[15],inactive
O=c1cc(-c2ccc(O)cc2)oc2cc(O)cc(O)c12,outcome,[10],inactive
same,AC50,[15],7.35 µM (active)
CCCCC/C=C\C=C\C(=O)OCC,AC50,[10],88.6 µM (active)
same,outcome,[15],inactive
O=C(c1ccc(OCCN2CCCCC2)cc1)c1c(-c2ccc(O)cc2)sc2cc(O)ccc12,outcome,[1],inactive
same,outcome,[3],inactive
same,outcome,[16],inactive
same,outcome,[4],inactive
same,outcome,[6],inactive
same,outcome,[8],inactive
same,outcome,[9],inactive
same,AC50,[10],20 µM (active)
same,AC50,[12],86.8 µM (active)
same,outcome,[13],inactive
same,outcome,[14],inactive
same,outcome,[15],inactive
CCCc1ccc(N)cc1,outcome,[10],inactive
same,outcome,[15],inactive
C=C(C)C(N)=O,outcome,[1],inactive
same,outcome,[2],inactive
same,outcome,[3],inactive
same,outcome,[16],inactive
same,outcome,[4],inactive
same,outcome,[5],inactive
same,outcome,[6],inactive
same,outcome,[7],inactive
same,outcome,[8],inactive
same,outcome,[9],inactive
same,outcome,[11],inactive
same,outcome,[14],inactive
CC(C)(C)c1cccc(O)c1,outcome,[10],inactive
same,outcome,[13],inactive
same,outcome,[15],inactive
Cc1cccc(O)c1,outcome,[10],inactive
same,outcome,[15],inactive
CC/C(=C(\c1ccccc1)c1ccc(OCCN(C)C)cc1)c1ccccc1,outcome,[1],inactive
same,outcome,[3],inactive
same,outcome,[16],inactive
same,outcome,[4],inactive
same,outcome,[5],inactive
same,outcome,[6],inactive
same,outcome,[7],inactive
same,outcome,[8],inactive
same,outcome,[9],inactive
same,AC50,[10],8.72 µM (active) and 6.64 µM (active)
same,outcome,[11],inactive
same,AC50,[12],1.43 µM (active) and 1.58 µM (active)
same,outcome,[13],inactive
same,AC50,[14],31.1 µM (active)
same,outcome,[14],inactive
same,outcome,[15],inactive
same,outcome,[17],inactive
c1ccc2scnc2c1,outcome,[10],inactive
O=C(O)c1ccccc1O,AC50,[18],1490 µM (active)
